Results: PubChem BioAssay
A number with no mark means an inactive call. Active and inactive are the calls of the source.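 The calls were made as follows, unless noted: active = compound that reduces growth-factor-driven endothelial tube area in a mixed cell culture, no cutoff stated; inactive = the rest.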

assay: inhibition of endothelial tube formation, primary screen, imaging, VEGF stimulated, CD31 staining, tube area, NPC library (AID 1117340); conditions: VEGF-stimulated ADSC/ECFC co-culture, at 10 µM, hits give high values

For `O=c1c(-c2ccccc2)c1-c1ccccc1`, which tube area decrease is on record?
The tube area decrease was 103% (active).

For `COc1ccc(C(=O)NCc2ccc(OCCN(C)C)cc2)cc1OC`, which tube area decrease is on record?
Its tube area decrease is 4.2%.

For `CC(C(=O)O)c1ccc(CC2CCCC2=O)cc1` (stereo unspecified), which tube area decrease is on record?
The tube area decrease was -7.8%.

With `CN1CCN(c2c(F)cc3c(=O)c(C(=O)O)cn4c3c2SCC4)CC1` as the compound, how does the tube area decrease read?
Its tube area decrease is -3.6%.

For `CN1CCN(C2=Nc3cc(F)ccc3Cc3ccccc32)CC1`, which tube area decrease is on record?
The tube area decrease was 13%.

For `Nc1c2c(nc3c1CCC3)CCCC2`, which tube area decrease is on record?
The tube area decrease was 20.5%.

Which tube area decrease does the source give for `CC(=O)NS(=O)(=O)c1ccc(N)cc1` here?
The tube area decrease was 14.5%.

With `C[C@H](NC(CCc1ccccc1)C(=O)O)C(=O)N1CCC[C@H]1C(=O)O` (stereo partly specified) as the compound, how does the tube area decrease read?
Its tube area decrease is -8%.

Which tube area decrease does the source give for `O=C1c2cccc3c2[C@H](CCC3)CN1[C@@H]1CN2CCC1CC2` here?
Its tube area decrease is -6.9%.

For `CCOC(=O)C1=C(C)NC(C)=C(C(=O)OCC)C1c1ccccc1/C=C/C(=O)OC(C)(C)C`, which tube area decrease is on record?
The tube area decrease was 101% (active).

With `CCN1CCN(c2cc3c(cc2F)c(=O)c(C(=O)O)cn3C2CC2)CC1` as the compound, how does the tube area decrease read?
The tube area decrease was 8.4%.

With `CC1(C)S[C@@H]2[C@H](N=CN3CCCCCC3)C(=O)N2[C@H]1C(=O)O` as the compound, how does the tube area decrease read?
The tube area decrease was 4.4%.

With `CC(=O)OCC(=O)NCCCOc1cccc(CN2CCCCC2)c1` as the compound, how does the tube area decrease read?
Its tube area decrease is 10.4%.

With `Clc1ccc2c(c1)CCc1cccnc1C2=C1CCNCC1` as the compound, how does the tube area decrease read?
The tube area decrease was 9.9%.

Which tube area decrease does the source give for `CCc1c(C)[nH]c2c1C(=O)C(CN1CCOCC1)CC2` (stereo unspecified) here?
The tube area decrease was -10.5%.

For `COc1cc(C)nc(-n2nc(C)cc2OC)n1`, which tube area decrease is on record?
Its tube area decrease is 24.2%.

Which tube area decrease does the source give for `COc1cc(C(=O)NC2CCCNC2)cc(OC)c1OC` (stereo unspecified) here?
The tube area decrease was 0.1%.

With `CC(C)(C(=O)c1cccnc1)c1cccnc1` as the compound, how does the tube area decrease read?
Its tube area decrease is 4.4%.

For `CC(Oc1c(Cl)cccc1Cl)C1=NCCN1` (stereo unspecified), which tube area decrease is on record?
The tube area decrease was -28.5%.

For `CN(C)CC[C@@H](c1ccc(Br)cc1)c1ccccn1`, which tube area decrease is on record?
Its tube area decrease is -18.3%.

Which tube area decrease does the source give for `OCc1cccnc1` here?
Its tube area decrease is -10%.

Which tube area decrease does the source give for `CC(C)(C)C(O)/C=C/c1ccc2c(c1)OCO2` (stereo unspecified) here?
The tube area decrease was -6.4%.

For `COC(=O)C1=C(C)NC(C)=C(C(=O)O[C@@H]2CCCN(Cc3ccccc3)C2)[C@@H]1c1cccc([N+](=O)[O-])c1`, which tube area decrease is on record?
The tube area decrease was 52.9% (active).

Which tube area decrease does the source give for `COc1cc(C)c(Cc2cnc(N)nc2N)cc1OC` here?
Its tube area decrease is 11.1%.

With `CCN1CC(CCN2CCOCC2)C(c2ccccc2)(c2ccccc2)C1=O` (stereo unspecified) as the compound, how does the tube area decrease read?
The tube area decrease was -7%.

For `COC(=O)C1=C(C)NC(C)=C(C(=O)OCC(C)C)C1c1ccccc1[N+](=O)[O-]` (stereo unspecified), which tube area decrease is on record?
Its tube area decrease is 15.6%.

Which tube area decrease does the source give for `COc1cc2c(cc1OC)C(=O)C(CC1CCN(Cc3ccccc3)CC1)C2` (stereo unspecified) here?
The tube area decrease was 17.7%.

With `COc1ccc(CN2CCN(C(c3ccc(F)cc3)c3ccc(F)cc3)CC2)c(OC)c1OC` as the compound, how does the tube area decrease read?
Its tube area decrease is -1.5%.

For `Cc1cccc(C)c1NC(=O)C(C)N` (stereo unspecified), which tube area decrease is on record?
Its tube area decrease is -7.9%.

With `NCC1CCC(C(=O)Oc2ccc(CCC(=O)O)cc2)CC1` (stereo unspecified) as the compound, how does the tube area decrease read?
Its tube area decrease is 4.4%.

Which tube area decrease does the source give for `CCCN1CCCC[C@H]1C(=O)Nc1c(C)cccc1C` here?
Its tube area decrease is -2.1%.

Which tube area decrease does the source give for `CC(C)(O)c1ccccc1CC[C@@H](SCC1(CC(=O)O)CC1)c1cccc(/C=C/c2ccc3ccc(Cl)cc3n2)c1` here?
The tube area decrease was -7.2%.

Which tube area decrease does the source give for `CC(=O)Nc1ccc(CC(=O)O)cc1` here?
The tube area decrease was 12.1%.

With `CCN(CC)CCNC(=O)c1cc(Cl)c(N)cc1OC` as the compound, how does the tube area decrease read?
Its tube area decrease is 12.6%.

With `NC1CCN(c2nc3c(cc2F)c(=O)c(C(=O)O)cn3-c2ccc(F)cc2F)C1` (stereo unspecified) as the compound, how does the tube area decrease read?
Its tube area decrease is 3.6%.

For `C[C@H]1COc2c(C3(N)CC3)c(F)cc3c(=O)c(C(=O)O)cn1c23`, which tube area decrease is on record?
The tube area decrease was 2.8%.

Which tube area decrease does the source give for `CN(C)CC[C@@H](c1ccc(Cl)cc1)c1ccccn1` here?
Its tube area decrease is -4%.

For `COCc1c(C(C)C)nc(C(C)C)c(/C=C/[C@@H](O)C[C@@H](O)CC(=O)O)c1-c1ccc(F)cc1`, which tube area decrease is on record?
Its tube area decrease is 107% (active).

assay: glucagon-like peptide 1 release enhancers, primary assay, NCI-H716 cell line, NPC library (AID 1117341;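 active = compound raises GLP1 secretion from the human gut endocrine cells, with no numeric limit stated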; also: reference of the scale not given here); conditions: NCI-H716 cells, at 10 µM, hits give high values

With `O=c1c(-c2ccccc2)c1-c1ccccc1` as the compound, how does the GLP1 secretion stimulation read?
The GLP1 secretion stimulation was -2.9%.

Which GLP1 secretion stimulation does the source give for `COc1ccc(C(=O)NCc2ccc(OCCN(C)C)cc2)cc1OC` here?
The GLP1 secretion stimulation was -0.4%.

With `CC(C(=O)O)c1ccc(CC2CCCC2=O)cc1` (stereo unspecified) as the compound, how does the GLP1 secretion stimulation read?
Its GLP1 secretion stimulation is 0.4%.

With `CN1CCN(c2c(F)cc3c(=O)c(C(=O)O)cn4c3c2SCC4)CC1` as the compound, how does the GLP1 secretion stimulation read?
Its GLP1 secretion stimulation is 1.6%.

For `CN1CCN(C2=Nc3cc(F)ccc3Cc3ccccc32)CC1`, which GLP1 secretion stimulation is on record?
The GLP1 secretion stimulation was 8%.

Which GLP1 secretion stimulation does the source give for `Nc1c2c(nc3c1CCC3)CCCC2` here?
The GLP1 secretion stimulation was 4.4%.

With `CC(=O)NS(=O)(=O)c1ccc(N)cc1` as the compound, how does the GLP1 secretion stimulation read?
Its GLP1 secretion stimulation is -1.7%.

Which GLP1 secretion stimulation does the source give for `C[C@H](NC(CCc1ccccc1)C(=O)O)C(=O)N1CCC[C@H]1C(=O)O` (stereo partly specified) here?
Its GLP1 secretion stimulation is 1.4%.

With `O=C1c2cccc3c2[C@H](CCC3)CN1[C@@H]1CN2CCC1CC2` as the compound, how does the GLP1 secretion stimulation read?
Its GLP1 secretion stimulation is -4.5%.

For `CCOC(=O)C1=C(C)NC(C)=C(C(=O)OCC)C1c1ccccc1/C=C/C(=O)OC(C)(C)C`, which GLP1 secretion stimulation is on record?
Its GLP1 secretion stimulation is -0.4%.

With `CCN1CCN(c2cc3c(cc2F)c(=O)c(C(=O)O)cn3C2CC2)CC1` as the compound, how does the GLP1 secretion stimulation read?
The GLP1 secretion stimulation was 0.4%.

For `CC1(C)S[C@@H]2[C@H](N=CN3CCCCCC3)C(=O)N2[C@H]1C(=O)O`, which GLP1 secretion stimulation is on record?
The GLP1 secretion stimulation was -0.7%.

With `CC(=O)OCC(=O)NCCCOc1cccc(CN2CCCCC2)c1` as the compound, how does the GLP1 secretion stimulation read?
Its GLP1 secretion stimulation is -0.3%.

Which GLP1 secretion stimulation does the source give for `Clc1ccc2c(c1)CCc1cccnc1C2=C1CCNCC1` here?
The GLP1 secretion stimulation was 21.1% (active).

Which GLP1 secretion stimulation does the source give for `CCc1c(C)[nH]c2c1C(=O)C(CN1CCOCC1)CC2` (stereo unspecified) here?
Its GLP1 secretion stimulation is 5.2%.

For `COc1cc(C)nc(-n2nc(C)cc2OC)n1`, which GLP1 secretion stimulation is on record?
Its GLP1 secretion stimulation is -5.7%.

With `COc1cc(C(=O)NC2CCCNC2)cc(OC)c1OC` (stereo unspecified) as the compound, how does the GLP1 secretion stimulation read?
The GLP1 secretion stimulation was 3.3%.

Which GLP1 secretion stimulation does the source give for `CC(C)(C(=O)c1cccnc1)c1cccnc1` here?
Its GLP1 secretion stimulation is 0.8%.

With `CC(Oc1c(Cl)cccc1Cl)C1=NCCN1` (stereo unspecified) as the compound, how does the GLP1 secretion stimulation read?
Its GLP1 secretion stimulation is -2.9%.

Which GLP1 secretion stimulation does the source give for `CN(C)CC[C@@H](c1ccc(Br)cc1)c1ccccn1` here?
Its GLP1 secretion stimulation is 1.6%.

Which GLP1 secretion stimulation does the source give for `OCc1cccnc1` here?
Its GLP1 secretion stimulation is 1.4%.

For `CC(C)(C)C(O)/C=C/c1ccc2c(c1)OCO2` (stereo unspecified), which GLP1 secretion stimulation is on record?
Its GLP1 secretion stimulation is 1.9%.

Which GLP1 secretion stimulation does the source give for `COC(=O)C1=C(C)NC(C)=C(C(=O)O[C@@H]2CCCN(Cc3ccccc3)C2)[C@@H]1c1cccc([N+](=O)[O-])c1` here?
The GLP1 secretion stimulation was -0.5%.

For `COc1cc(C)c(Cc2cnc(N)nc2N)cc1OC`, which GLP1 secretion stimulation is on record?
Its GLP1 secretion stimulation is 0.8%.

With `CCN1CC(CCN2CCOCC2)C(c2ccccc2)(c2ccccc2)C1=O` (stereo unspecified) as the compound, how does the GLP1 secretion stimulation read?
The GLP1 secretion stimulation was 3.1%.

With `COC(=O)C1=C(C)NC(C)=C(C(=O)OCC(C)C)C1c1ccccc1[N+](=O)[O-]` (stereo unspecified) as the compound, how does the GLP1 secretion stimulation read?
The GLP1 secretion stimulation was 1.3%.

For `COc1cc2c(cc1OC)C(=O)C(CC1CCN(Cc3ccccc3)CC1)C2` (stereo unspecified), which GLP1 secretion stimulation is on record?
Its GLP1 secretion stimulation is 6.3%.

With `COc1ccc(CN2CCN(C(c3ccc(F)cc3)c3ccc(F)cc3)CC2)c(OC)c1OC` as the compound, how does the GLP1 secretion stimulation read?
Its GLP1 secretion stimulation is 2.3%.

With `Cc1cccc(C)c1NC(=O)C(C)N` (stereo unspecified) as the compound, how does the GLP1 secretion stimulation read?
The GLP1 secretion stimulation was -0.6%.

With `NCC1CCC(C(=O)Oc2ccc(CCC(=O)O)cc2)CC1` (stereo unspecified) as the compound, how does the GLP1 secretion stimulation read?
Its GLP1 secretion stimulation is 1.4%.

For `CCCN1CCCC[C@H]1C(=O)Nc1c(C)cccc1C`, which GLP1 secretion stimulation is on record?
Its GLP1 secretion stimulation is 3.3%.

Which GLP1 secretion stimulation does the source give for `CC(C)(O)c1ccccc1CC[C@@H](SCC1(CC(=O)O)CC1)c1cccc(/C=C/c2ccc3ccc(Cl)cc3n2)c1` here?
Its GLP1 secretion stimulation is 80.8% (active).

With `CC(=O)Nc1ccc(CC(=O)O)cc1` as the compound, how does the GLP1 secretion stimulation read?
The GLP1 secretion stimulation was 0.9%.

Which GLP1 secretion stimulation does the source give for `CCN(CC)CCNC(=O)c1cc(Cl)c(N)cc1OC` here?
The GLP1 secretion stimulation was 0.3%.

Which GLP1 secretion stimulation does the source give for `NC1CCN(c2nc3c(cc2F)c(=O)c(C(=O)O)cn3-c2ccc(F)cc2F)C1` (stereo unspecified) here?
Its GLP1 secretion stimulation is 2.2%.

For `C[C@H]1COc2c(C3(N)CC3)c(F)cc3c(=O)c(C(=O)O)cn1c23`, which GLP1 secretion stimulation is on record?
The GLP1 secretion stimulation was 4.2%.

Which GLP1 secretion stimulation does the source give for `CN(C)CC[C@@H](c1ccc(Cl)cc1)c1ccccn1` here?
The GLP1 secretion stimulation was 5.7%.

Which GLP1 secretion stimulation does the source give for `COCc1c(C(C)C)nc(C(C)C)c(/C=C/[C@@H](O)C[C@@H](O)CC(=O)O)c1-c1ccc(F)cc1` here?
Its GLP1 secretion stimulation is 3.1%.
